# Reference: PubChem BioAssay (NCI)
# Where “and” joins values, the source holds several entries; their conditions need not be identical. Equal entries are not always repeated. Compounds without any hit were thinned out: in the full panel of roughly 83,000, 20% have a hit.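 Cells were grown in 96-well plates and exposed to the test compound at a single concentration for 48 hours; results are reported as percent growth, with values below 10 considered active.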 The source holds several records for some structures; these can differ, active in one and inactive in another. Calls of active or inactive are those of the source.
# Columns and labels:
# Assay in all cases: NCI-60 one-dose screen, 48 h (100 = growth as untreated, 0 = no growth, -100 = all killed)
# [1] = system: MCF7 breast
# [2] = system: RPMI-8226 leukemia; conditions: 10 µM unless noted
# [3] = system: OVCAR-5 ovarian
# [4] = system: OVCAR-4 ovarian
# [5] = system: SK-OV-3 ovarian; conditions: 10 µM unless noted
# [6] = system: IGROV1 ovarian
# [7] = system: OVCAR-3 ovarian
# [8] = system: HS 578T breast
# [9] = system: NCI/ADR-RES ovarian; conditions: 10 µM unless noted
# [10] = system: T-47D breast; conditions: 10 µM unless noted
# [11] = system: BT-549 breast
# [12] = system: MDA-MB-435 melanoma
# [13] = system: SW-620 colon
# [14] = system: HCT-116 colon
# [15] = system: HCC-2998 colon; conditions: 10 µM unless noted
# [16] = system: KM12 colon
# [17] = system: OVCAR-8 ovarian; conditions: 10 µM unless noted
structure (smiles),measurement,setting,value
COc1ccc(-c2nc3ccccc3c(=S)n2OC(C)=O)cc1,growth,[1]; 10 µM unless noted,8.58% [25 µM] (active) and -23% [25 µM] (active)
COc1cc(NS(C)(=O)=O)ccc1Nc1c2ccccc2nc2c(C)cccc12,growth,[2],-36.4% (active) and -21.4% (active)
same,growth,[3]; 10 µM unless noted,4.75% (active) and 8.59% (active)
same,growth,[4]; 10 µM unless noted,42.9% (inactive) and 62.8% (inactive)
same,growth,[5],5.9% (active) and 11.9% (inactive)
same,growth,[6]; 10 µM unless noted,2.93% (active) and 14.4% (inactive)
same,growth,[7]; 10 µM unless noted,-57% (active) and 24.6% (inactive)
same,growth,[8]; 10 µM unless noted,32.7% (inactive) and 43% (inactive)
same,growth,[9],27.7% (inactive) and 40.4% (inactive)
same,growth,[10],2.65% (active) and 4.75% (active)
same,growth,[11]; 10 µM unless noted,3.76% (active) and 4.61% (active)
same,growth,[12]; 10 µM unless noted,37.1% (inactive) and 45.7% (inactive)
same,growth,[13]; 10 µM unless noted,6.14% (active) and 16.4% (inactive)
same,growth,[14]; 10 µM unless noted,0.292% (active) and 8.67% (active)
same,growth,[15],-60.5% (active) and -6.07% (active)
same,growth,[16]; 10 µM unless noted,-32.8% (active) and 7.97% (active)
CC1=C(/C=C/C(C)=C/C=C/C(C)=C/C=N/NC(=S)NC(=S)N/N=C/C=C(C)/C=C/C=C(C)/C=C/C2=C(C)CCCC2(C)C)C(C)(C)CCC1,growth,[2],-2.02% (active) and -32.7% (active)
same,growth,[17],-12.5% (active) and -74.8% (active)
same,growth,[3]; 10 µM unless noted,-48.3% (active) and -77.7% (active)
same,growth,[4]; 10 µM unless noted,17% (inactive) and -0.538% (active)
same,growth,[5],57.5% (inactive)
same,growth,[6]; 10 µM unless noted,-34.8% (active) and -39.5% (active)
same,growth,[7]; 10 µM unless noted,-74.5% (active) and -99.4% (active)
same,growth,[9],-34% (active) and -58.9% (active)
same,growth,[10],-5.98% (active)
same,growth,[11]; 10 µM unless noted,-24.7% (active) and 5.7% (active)
same,growth,[12]; 10 µM unless noted,-47.1% (active) and -61.9% (active)
same,growth,[13]; 10 µM unless noted,-73.9% (active) and -83.4% (active)
same,growth,[1]; 10 µM unless noted,16.8% (inactive) and 9.28% (active)
same,growth,[14]; 10 µM unless noted,6.1% (active) and -84% (active)
same,growth,[15],57.1% (inactive) and 12.3% (inactive)
same,growth,[16]; 10 µM unless noted,-8.44% (active) and -50.7% (active)
Nc1ccc2ccc(N)cc2c1,growth,[2],84.6% (inactive)
same,growth,[17],82% (inactive)
same,growth,[3]; 10 µM unless noted,124% (inactive)
same,growth,[4]; 10 µM unless noted,40% (inactive)
same,growth,[5],91.6% (inactive)
same,growth,[6]; 10 µM unless noted,73.6% (inactive)
same,growth,[7]; 10 µM unless noted,25.5% (inactive)
same,growth,[8]; 10 µM unless noted,104% (inactive)
same,growth,[11]; 10 µM unless noted,87.7% (inactive)
same,growth,[12]; 10 µM unless noted,-33.6% (active)
same,growth,[13]; 10 µM unless noted,87.5% (inactive)
same,growth,[1]; 10 µM unless noted,63.5% (inactive)
same,growth,[14]; 10 µM unless noted,82.6% (inactive)
same,growth,[15],100% (inactive)
same,growth,[16]; 10 µM unless noted,67.1% (inactive)
NC(=S)NN=C1CCC(C2CCCCC2)CC1 (configuration not stated),growth,[2],67.1% (inactive) and 74.9% (inactive)
same,growth,[3]; 10 µM unless noted,110% (inactive) and 93.3% (inactive)
same,growth,[4]; 10 µM unless noted,33.8% (inactive)
same,growth,[5],100% (inactive) and 101% (inactive)
same,growth,[6]; 10 µM unless noted,98.2% (inactive) and 89.4% (inactive)
same,growth,[7]; 10 µM unless noted,83.9% (inactive) and 85.7% (inactive)
same,growth,[8]; 10 µM unless noted,79.3% (inactive) and 109% (inactive)
same,growth,[9],96.8% (inactive) and 102% (inactive)
same,growth,[10],44.1% (inactive) and 40% (inactive)
same,growth,[11]; 10 µM unless noted,102% (inactive) and 92.5% (inactive)
same,growth,[12]; 10 µM unless noted,79.1% (inactive) and 77.2% (inactive)
same,growth,[13]; 10 µM unless noted,84.6% (inactive) and 88.6% (inactive)
same,growth,[14]; 10 µM unless noted,73.9% (inactive) and 78.6% (inactive)
same,growth,[15],92.9% (inactive) and 94.7% (inactive)
same,growth,[16]; 10 µM unless noted,94.5% (inactive) and 93.9% (inactive)
COc1ccc(Cl)cc1C(=O)NCCc1ccc(S(=O)(=O)NC(=O)NC2CCCCC2)cc1,growth,[2],104% (inactive) and 99.5% (inactive)
same,growth,[3]; 10 µM,111% (inactive) and 112% (inactive)
same,growth,[3]; 100 µM,101% (inactive)
same,growth,[4]; 10 µM,117% (inactive) and 103% (inactive)
same,growth,[4]; 100 µM,58.7% (inactive)
same,growth,[5],103% (inactive) and 96.1% (inactive)
same,growth,[6]; 10 µM,119% (inactive) and 99.4% (inactive)
same,growth,[6]; 100 µM,69.2% (inactive)
same,growth,[7]; 10 µM,112% (inactive) and 121% (inactive)
same,growth,[7]; 100 µM,66.1% (inactive)
same,growth,[8]; 10 µM,94.7% (inactive) and 110% (inactive)
same,growth,[8]; 100 µM,54.8% (inactive)
same,growth,[11]; 10 µM,109% (inactive) and 107% (inactive)
same,growth,[11]; 100 µM,67% (inactive)
same,growth,[12]; 10 µM,103% (inactive) and 107% (inactive)
same,growth,[12]; 100 µM,69.5% (inactive)
same,growth,[13]; 10 µM,99.3% (inactive) and 109% (inactive)
same,growth,[13]; 100 µM,82.9% (inactive)
same,growth,[1]; 10 µM,108% (inactive) and 102% (inactive)
same,growth,[1]; 100 µM,66.1% (inactive)
same,growth,[14]; 10 µM,110% (inactive) and 96.1% (inactive)
same,growth,[14]; 100 µM,67.3% (inactive)
same,growth,[16]; 10 µM,109% (inactive) and 108% (inactive)
same,growth,[16]; 100 µM,60.1% (inactive)
CCOc1ccc2nc3cc(N)ccc3c(N)c2c1,growth,[2],113% (inactive) and 86.4% (inactive)
same,growth,[4]; 10 µM unless noted,56.6% (inactive) and 49.2% (inactive)
same,growth,[5],61% (inactive) and 76.5% (inactive)
same,growth,[6]; 10 µM unless noted,69.9% (inactive) and 99.4% (inactive)
same,growth,[7]; 10 µM unless noted,35.3% (inactive) and 22.8% (inactive)
same,growth,[8]; 10 µM unless noted,28.8% (inactive)
same,growth,[9],88.4% (inactive) and 71.8% (inactive)
same,growth,[10],7.14% (active) and -4.55% (active)
same,growth,[11]; 10 µM unless noted,35.7% (inactive) and -3.05% (active)
same,growth,[12]; 10 µM unless noted,91.7% (inactive) and 98.2% (inactive)
same,growth,[13]; 10 µM unless noted,46.1% (inactive) and 50% (inactive)
same,growth,[1]; 10 µM unless noted,16.8% (inactive)
same,growth,[14]; 10 µM unless noted,46.4% (inactive) and 29.6% (inactive)
same,growth,[15],45.3% (inactive) and 46.1% (inactive)
same,growth,[16]; 10 µM unless noted,45.1% (inactive) and 31.5% (inactive)
O=[N+]([O-])c1ccc(-n2[nH]nnc2=S)cc1,growth,[2],102% (inactive)
same,growth,[3]; 10 µM unless noted,102% (inactive)
same,growth,[4]; 10 µM unless noted,92% (inactive)
same,growth,[5],103% (inactive)
same,growth,[6]; 10 µM unless noted,91.3% (inactive)
same,growth,[7]; 10 µM unless noted,110% (inactive)
same,growth,[8]; 10 µM unless noted,104% (inactive)
same,growth,[9],106% (inactive)
same,growth,[10],103% (inactive)
same,growth,[11]; 10 µM unless noted,104% (inactive)
same,growth,[12]; 10 µM unless noted,106% (inactive)
same,growth,[13]; 10 µM unless noted,103% (inactive)
same,growth,[1]; 10 µM unless noted,95% (inactive)
same,growth,[14]; 10 µM unless noted,101% (inactive)
same,growth,[15],101% (inactive)
same,growth,[16]; 10 µM unless noted,108% (inactive)
C/C(=N\NC(=O)c1ccncc1)c1ccccc1O,growth,[2],38.2% (inactive)
same,growth,[17],37.1% (inactive) and 10.9% (inactive)
same,growth,[3]; 10 µM unless noted,48.2% (inactive) and 51% (inactive)
same,growth,[4]; 10 µM unless noted,20% (inactive) and 22.5% (inactive)
same,growth,[5],45.6% (inactive) and 38.4% (inactive)
same,growth,[7]; 10 µM unless noted,20.3% (inactive) and 12.6% (inactive)
same,growth,[8]; 10 µM unless noted,76.1% (inactive)
same,growth,[9],18% (inactive) and 16.9% (inactive)
same,growth,[10],30.8% (inactive) and 24.3% (inactive)
same,growth,[11]; 10 µM unless noted,52% (inactive) and 20.7% (inactive)
same,growth,[12]; 10 µM unless noted,50.5% (inactive) and 57.5% (inactive)
same,growth,[13]; 10 µM unless noted,34.2% (inactive) and 42.3% (inactive)
same,growth,[14]; 10 µM unless noted,5.77% (active) and 2.15% (active)
same,growth,[15],25% (inactive) and 32.1% (inactive)
same,growth,[16]; 10 µM unless noted,31.9% (inactive) and 34.4% (inactive)
NNc1[nH]c(=S)[nH]c1C(N)=O,growth,[1]; 10 µM unless noted,98.4% [100 µM] (inactive) and 70.9% [100 µM] (inactive)
C=C1C(=O)O[C@@H]2C[C@@]3(C)CC(=O)C=C(C)[C@@H]3C[C@H]12,growth,[1]; 10 µM unless noted,-74.2% [100 µM] (active) and -78.3% [100 µM] (active)
COC(=O)c1ccc(NC(=O)O/N=C(\Cl)C(C)C)cc1,growth,[1]; 10 µM unless noted,-87.1% [100 µM] (active) and -100% [100 µM] (active)
CC1CC2(OC2C)C(=O)OC2CCN(C)C/C=C(/COC(=O)C1(C)O)C2=O (configuration not stated),growth,[1]; 10 µM unless noted,91.6% [100 µM] (inactive) and 82.5% [100 µM] (inactive)
Cc1ccc(C)c(NC(=O)/C(=N\N)C(c2cnc3ccc([N+](=O)[O-])cc3n2)[N+](=O)[O-])c1 (configuration not stated),growth,[1]; 10 µM unless noted,50.4% [100 µM] (inactive) and 9.64% [100 µM] (active)
C=C1C(=O)O[C@H]2C[C@@]3(C)[C@H](O)CCC(=C)[C@@H]3[C@@H](OC(C)=O)[C@H]12,growth,[1]; 10 µM unless noted,-83.4% [100 µM] (active) and -77.4% [100 µM] (active)
Cc1coc2c1C(OC(=O)C(C)C)C1(C)C(C)CCC(O)C1C2=O (configuration not stated),growth,[1]; 10 µM unless noted,21.2% [100 µM] (inactive) and 6.5% [100 µM] (active)
COc1ccc2cc1Oc1ccc(cc1)C[C@@H]1c3cc(c(OC)cc3CCN1C)Oc1c(OC)c(OC)cc3c1[C@H](C2)N(C)CC3,growth,[1]; 10 µM unless noted,35.9% [100 µM] (inactive) and -90.5% [100 µM] (active)
CNc1nc2c(C)ccc3[nH]c(N(C)C)nc3c-2n1,growth,[1]; 10 µM unless noted,8.99% [100 µM] (active) and 1.25% [100 µM] (active)
COc1ccc2c(=O)c(-c3cc4c(cc3OC)OCO4)coc2c1,growth,[1]; 10 µM unless noted,74% [100 µM] (inactive) and 47.3% [100 µM] (inactive)
O=C(NC1=NC2C=CC([N+](=O)[O-])=CC2S1)C(=O)Nn1c(=S)[nH]c2ccccc2c1=O (configuration not stated),growth,[1]; 10 µM unless noted,52.7% [100 µM] (inactive) and 8.91% [100 µM] (active)
O=C(O)CCCC(=O)Nn1c(Cc2ccc(Cl)cc2)n[nH]c1=O,growth,[1]; 10 µM unless noted,78.3% [100 µM] (inactive) and 78.8% [100 µM] (inactive)
Clc1ccc(C2NN=C3c4ccccc4OCC32)cc1 (configuration not stated),growth,[1]; 10 µM unless noted,-15.5% [100 µM] (active) and -82.5% [100 µM] (active)
C=C(C)C1CC2(C)C(C)CC(OC(=O)/C(C)=C\C)CC2C(OC(=O)/C(C)=C\C)C1O (configuration not stated),growth,[1]; 10 µM unless noted,-15.7% [100 µM] (active) and -14.3% [100 µM] (active)
NC(=O)CC1OC(=O)Cc2cc3c(c(O)c21)C(=O)c1c(O)cccc1C3=O (configuration not stated),growth,[1]; 10 µM unless noted,30.4% [100 µM] (inactive)
